Screening data deposited in PubChem by National Center for Advancing Translational Sciences (NCATS).
The list is not random: actives were taken first. Their share in the collection is about 3%.
Tau ThT inhib = tau fibrillization inhibition (ThT binding); P10636; recombinant tau K18 P301L, heparin-induced fibrillization, ThT fluorescence; Potency, µM (highest dose often 57.4 µM), hits mostly inhibitors; actives 2.1% (n = 270,000); AID 1460; also: nearly all actives have a fitted effect of over 55% in size
Target sequence (P10636 561-689 P618L limits assumed): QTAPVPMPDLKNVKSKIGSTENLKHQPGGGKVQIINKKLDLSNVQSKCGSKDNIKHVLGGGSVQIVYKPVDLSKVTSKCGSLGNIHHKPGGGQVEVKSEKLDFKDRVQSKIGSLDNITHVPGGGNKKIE
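Using a mix of unlabeled (15 uM) and Alexa 594-labeled (0.24 uM) tau K18 P301L, heparin-triggered fibrillization over 6 hr at 37 C was scored by ThT fluorescence.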
Tau fluor counter = counter-screen for tau fibril formation inhibitors. tau K18 P301L Alexa594 fluorescence, heparin fibrillization. Potency, µM (highest dose often 57.7 µM). actives 0.93% (n = 280,000); also: nearly all actives have a fitted effect of over 55% in size
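Human tau K18 P301L (15 uM unlabeled, 0.24 uM Alexa 594-labeled) in 100 mM sodium acetate pH 7 with 20 uM heparin, 6 hr at 37 C. ThT 30 uM added, 1 hr ambient; Alexa 594 FP and total fluorescence read at 555/632 nm.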
TRb-SRC2 inh = TRbeta-SRC2 interaction inhibition; actives 0.065% (n = 280,000); P10828; Potency, µM (highest dose often 106 µM), actives largely listed as inhibitors; TRbeta-SRC2 peptide binding, fluorescence polarization; receptor liganded with 1 µM T3; AID 1469; also: nearly all actives have a fitted effect of over 50% in size
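Read-out is fluorescence polarization (555 nm excitation, 632 nm emission) of a Texas Red SRC2 coactivator peptide; loss of signal reflects blocked binding to human TRb ligand-binding domain in the presence of 1 uM T3.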
Tau fibril FP = blocks human tau fibril formation measured by polarization; AID 1468; P10636; Potency, µM (top dose mostly 57.7 µM), actives largely listed as inhibitors; K18 P301L tau heparin fibrillization, Alexa594 FP, 6 h; actives 0.39% (n = 280,000); also: nearly all actives have a fitted effect of over 55% in size
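Recombinant K18 P301L […], labeled with Alexa 594 at 0.24 uM over 15 uM unlabeled; heparin inducer 20 uM final; 37 C, 6 hr; FP endpoint.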
TR SRC2 fluor cs = alters Texas Red total fluorescence, flagging assay interference. Potency, µM (doses to about 106 µM). AID 1479. actives 0.29% (n = 280,000). TRb/SRC2 Texas Red total fluorescence interference; active = well fitted curve in either direction with a large enough effect; inconclusive = small, poorly fitted or top-dose-only effect
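Human TRb ligand-binding domain at 0.6 uM with 20 nM Texas Red SRC2 peptide in Tris buffer containing 1 uM T3 and 5% DMSO, incubated with compound 5 h at ambient temperature. Total fluorescence (555/632 nm) calculated as parallel + 2 × perpendicular.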
A number is an active result; n = inactive; u = inconclusive; x = no result given; [ ] = another dose, or the depositor's remark. Unless noted, calls follow the shape of the dose curve; as a rule, active = well fitted curve in the direction sought with a large enough effect; inconclusive = small, poorly fitted or top-dose-only effect, or another doubt; inactive = no such curve, though single readings can be large; an effect the other way counts as inactive or inconclusive.

SMILES	Tau ThT inhib	Tau fluor counter	TRb-SRC2 inh	Tau fibril FP	TR SRC2 fluor cs
Cn1c(=O)cc2c3c(c(N4CCCCC4)ccc31)C(=O)c1ccccc1-2	11µM	13µM[quencher]	u	u	u
COc1ccc2c(c1)cc(CNc1ccc(OC)c(OC)c1)c(=O)n2CC(=O)Nc1ccc(F)cc1	u	15.8µM[quencher]	n	n	n
COc1ccc(-c2nc(C)c(CCNC(=O)c3ccccc3Br)s2)cc1OC	u	n	n	n	n
CCN1/C(=N\N)c2cccc3cccc1c23	7.9µM	u	n	n	n
CCCCOc1ccc(C(=O)Nc2cc(-c3cn4cccnc4n3)ccc2OC)cc1	n	n	n	n	n
CC(=O)Nc1ccc(Br)c2ccccc12	n	n	n	n	n
CCc1ccc(-c2csc3[n+]2CCN3C(C)=O)cc1	25.1µM	n	n	u	n
CCCN1C(=O)/C(=C/c2ccc(C)o2)NC1=S	25µM	n	n	u	n
COC(=O)c1ccc(NC(=O)N2CCc3c([nH]c4ccccc34)C2c2ccc(C)cc2)cc1 (stereo unspecified)	n	u	n	n	n
CCSc1nnc2c(Cl)cc(Cl)cn12	n	n	n	n	n
COC(=O)/C(=C(/F)Sc1cc(C)c(O)c(C)c1)C(F)(F)F	u	13µM[quencher]	n	u	n
CC1=Nc2cc(C(=O)NCCc3ccc(Cl)cc3)ccc2Sc2c(C)ccc(C)c21	n	n	n	n	n
CC(C)(Oc1ccc(Br)cc1)C(=O)Nc1cc(-c2nc3ccccc3[nH]2)ccc1Cl	n	u	n	16µM	n
c1ccc2c(-c3csc(-c4ccncc4)n3)c[nH]c2c1	3.16µM	12.6µM[quencher]	n	n	n
Cc1cccc(C)c1OCC(=O)Nc1ccccc1C(F)(F)F	n	n	n	n	n
CC1CCN(c2nc(Cl)nc(Nc3ccc([N+](=O)[O-])cc3)n2)CC1	u	8.91µM[quencher]	n	u	n
Oc1cccc(Nc2nc(-c3ccccc3)nc3ccccc23)c1	n	7.1µM[quencher]	n	14µM	n
CCOc1ccc(NC(=O)c2c(NCc3sccc3C)sc3c2CCCCC3)cc1	14.1µM	u	n	u	n
COc1ccc(OC)c(-c2csc(NC(=O)CSc3ccc([N+](=O)[O-])cc3)n2)c1	u	11µM[quencher]	n	n	n
O=C(O)c1ccccc1NC(=S)NC(=O)c1sc2ccccc2c1Cl	u	n	n	n	n
O=[N+]([O-])c1ccc(NC(=S)NCCc2ccc(Cl)cc2)cc1	u	7.9µM[quencher]	n	13µM	n
Cc1ccc(Nc2nc(-c3sc(NC(=O)c4ccc([N+](=O)[O-])cc4)nc3C)cs2)cc1	3.2µM	u	n	n	n
COc1ccccc1Nc1nc(NCC(C)C)nc(N)c1[N+](=O)[O-]	u	u	n	n	n
COc1cc2c(cc1OC)C(c1ccc(F)cc1)N(c1ccc(F)cc1)C(=O)C2 (stereo unspecified)	n	n	n	n	n
Cn1c(=O)c(NC2CCCCC2)c2c3c(cccc31)C(=O)c1ccccc1-2	n	u	n	n	n
SMILES	Tau ThT inhib	Tau fluor counter	TRb-SRC2 inh	Tau fibril FP	TR SRC2 fluor cs
O=C(NCc1ccco1)c1ccc2nc3sc4c(c3c(=O)n2c1)CCCC4	14µM	n	n	22µM	n
CCCCN(CCCC)CC(O)Cn1cc(/C=C/C(=O)c2ccccc2)c2ccccc21 (stereo unspecified)	u	u	n	n	n
CCCC(=O)NCCc1c(I)[nH]c2ccc(OC)cc12	n	n	n	n	n
COCCNC(=O)C1CCC(Cn2c(=S)[nH]c3ccccc3c2=O)CC1 (stereo unspecified)	n	n	n	n	n
CNc1ccc(C(=O)Oc2cc(O/N=[N+](\[O-])N(C)C)c([N+](=O)[O-])cc2[N+](=O)[O-])cc1	x	x	n	x	n
Cc1cc(C)n(-c2nc3cc(Cl)ccc3nc2N2CCN(c3cccc(C)c3C)CC2)n1	n	n	n	n	n
O=C(O)C(Oc1ccc2ccc(=O)oc2c1)c1ccccc1 (stereo unspecified)	n	n	n	n	n
O=C(Cn1c(-c2ccccc2)noc1=O)Nc1ccc(N2CCCCCC2)cc1	n	14.1µM[quencher]	n	u	n
CCOc1ccccc1Nc1nc(-c2sc(NC(=O)c3ccc([N+](=O)[O-])cc3)nc2C)cs1	3.5µM	7.9µM[quencher]	n	u	n
Nc1nc2c(c(=O)[nH]1)C(c1ccccc1)C1=C(N2)c2ccccc2C1=O (stereo unspecified)	6.3µM	u	n	n	n
